Measurements reported in article PMC5540273 (PLoS ONE, 2017).

How the values were obtained:
Conditions in all cases: concentration: 1 μM, replicates: in singlicate; n = 1
[1] = test system: JAK1(JH2domain-pseudokinase)
[2] = test system: JAK2(JH1domain-catalytic)
[3] = test system: JAK3(JH1domain-catalytic)
JNK1 = test system: T1, JNK1
T1 construct: gene MAPK8

JNK2 = test system: T2, JNK2
T2 construct: gene MAPK9

JNK3 = test system: T3, JNK3
T3 construct: gene MAPK10

KIT-autoinhibited = test system: KIT-autoinhibited
KIT = test system: KIT
LATS1 = test system: LATS1
LATS2 = test system: LATS2
LCK = test system: LCK
LIMK1 = test system: LIMK1
LIMK2 = test system: LIMK2
LKB1 = test system: T4, LKB1
T4 construct: gene STK11

LOK = test system: T5, LOK
T5 construct: gene STK10

LRRK2 = test system: LRRK2
LTK = test system: LTK
LYN = test system: LYN
LZK = test system: T6, LZK
T6 construct: gene MAP3K13

MAK = test system: MAK
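Note: KINOMEscan kinase panel screen.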

| Structure (SMILES) | %Inh [1] | %Inh [2] | %Inh [3] | %Inh (JNK1) | %Inh (JNK2) | %Inh (JNK3) | %Inh (KIT-autoinhibited) | %Inh (KIT) | %Inh (LATS1) | %Inh (LATS2) | %Inh (LCK) | %Inh (LIMK1) | %Inh (LIMK2) | %Inh (LKB1) | %Inh (LOK) | %Inh (LRRK2) | %Inh (LTK) | %Inh (LYN) | %Inh (LZK) | %Inh (MAK) |
| --- | --- | --- | --- | --- | --- | --- | --- | --- | --- | --- | --- | --- | --- | --- | --- | --- | --- | --- | --- | --- |
| Cn1cc(-c2ccc3c(c2)CCN3C(=O)Cc2cc(F)cc(F)c2F)c2c(N)ncnc21 [GSK2634140] | 0% | 11% | 0% | 15% | 24% | 4% | 0% | 99.1% | 80% | 7% | 58% | 0% | 0% | 0% | 91.8% | 0% | 24% | 0% | 0% | 23% |
| N#Cc1cnc2cc(-c3cnc(CNCCN4CCOCC4)s3)ccc2c1Nc1ccc(Oc2ccccc2)cc1 [GW664114] | 0% | 0% | 0% | 13% | 6% | 0% | 0% | 19% | 0% | 3% | 99.7% | 6% | 0% | 0% | 88% | 0% | 0% | 90% | 76% | 28% |
| COc1cc(Nc2nccc(N3CCC(NS(=O)(=O)c4ccc(NC(C)=O)cc4)CC3)n2)cc(OC)c1OC [GSK1379825] | 83% | 96.3% | 8% | 44% | 37% | 31% | 0% | 90% | 0% | 0% | 18% | 93% | 100% | 0% | 2% | 29% | 0% | 56% | 27% | 61% |
| Fc1cc(Cl)ccc1Nc1ccnc2cc(-c3ccc(CN4CCSCC4)o3)ccc12 [GW560106] | 0% | 0% | 0% | 13% | 34% | 1% | 11% | 100% | 73% | 0% | 98.4% | 0% | 0% | 11% | 73% | 22% | 61% | 74% | 32% | 32% |
| Cc1nn2c(=O)cc(N3CCO[C@H](C)C3)nc2n1Cc1cccc(Cl)c1Cl [GSK2373693] | 0% | 22% | 0% | 16% | 9% | 7% | 0% | 51% | 0% | 0% | 13% | 0% | 0% | 0% | 0% | 18% | 27% | 0% | 0% | 15% |
| Cc1ccccc1CC(=O)N1CCc2cc(-c3cn(C)c4ncnc(N)c34)ccc21 [GSK2603346] | 0% | 26% | 0% | 1% | 13% | 7% | 1% | 99.8% | 0% | 0% | 30% | 0% | 0% | 0% | 89% | 21% | 23% | 0% | 0% | 1% |
| CC(=O)Nc1cn2nc(Oc3cccc(NC(=O)c4cccc(C(F)(F)F)c4)c3)ccc2n1 | 5% | 0% | 0% | 26% | 0% | 0% | 87% | 100% | 5% | 0% | 99.5% | 0% | 14% | 0% | 90.1% | 8% | 0% | 97.9% | 0% | 0% |
| Cc1ccc(NC(=O)c2ccc(Cl)c(Cl)c2)cc1-c1ccc(C(=O)Nc2ccncc2)cc1 [GSK1398460] | 0% | 0% | 0% | 11% | 4% | 0% | 9% | 100% | 0% | 3% | 91.9% | 19% | 0% | 0% | 0% | 0% | 11% | 83% | 0% | 100% |
| Cc1ccc(Nc2ccnc(Nc3ccc(C)c(F)c3)n2)cc1O.Cl [GW582868] | 62% | 48% | 0% | 31% | 16% | 12% | 3% | 93.8% | 0% | 0% | 59% | 0% | 0% | 0% | 5% | 57% | 0% | 22% | 24% | 17% |
| O=C(O)C(F)(F)F.O=c1[nH]ccc2nc(N[C@@H]3CCNC3)nc(Nc3ccc4c(c3)S(=O)(=O)CC4)c12 [GSK2181306] | 98% | 98.4% | 100% | 83% | 54% | 78% | 0% | 73% | 51% | 80% | 40% | 0% | 0% | 2% | 97.2% | 94.5% | 29% | 7% | 6% | 93.5% |
